15 molecules from PubChem BioAssay (EPA / NIEHS) can be followed below.

Results filed as inconclusive are left out. Active and inactive are the calls of the source. The calls were made as follows: active = hit-call score of the fitted dose curve at least 0.9, where 1 is the maximum; inconclusive = response in the unintended direction; inactive = score below 0.9.

Read-out in the test: HMG-CoA synthase (HMGCS2), HMGCS2 (gene 3158)
Description: CLD_HMGCS2_24hr: CellzDirect (CLD) Gene Expression Assay for HMG-CoA synthase (HMGCS2) at 24 hours (AID 2283691). As for the experimental part: CLD_24hr is a cell-based, multiplexed-readout assay that uses hepatocyte, a human liver primary cell, with measurements taken at 24 hours after chemical dosing in a 96-well plate.CLD_HMGCS2_24hr is one of 16 assay component(s) measured or calculated from the CLD_24hr assay. It is designed to make measurements of mRNA induction, a form of inducible reporter, as detected with chemiluminescence signals by Quantitative Nuclease Protection Assay (qNPA) technology.Data from the assay component CLD_HMGCS2_24hr was analyzed at the endpoint, CLD_HMGCS2_24hr, in the positive analysis fitting direction relative to DMSO as the negative control and baseline of activity. Using a type of inducible reporter, gain-of-signal activity can be used to understand changes in the reporter gene as they relate to the gene HMGCS2. Furthermore, this assay endpoint can be referred to as a primary readout. To generalize the intended target to other relatable targets, this assay endpoint is annotated to the lyase intended target family, where subfamily is HMG-CoA synthase.
Human hepatocyte cultures were treated daily for two consecutive days with fresh dosing solutions containing appropriate concentrations of the 320 ToxCast chemicals (chemical identities were blinded to CellzDirect and other ToxCast collaborators), vehicle control (0.2% DMSO), and positive control inducers as summarized in Table 1. Due to the large number of treatment groups and chemicals examined, the ToxCast chemicals were divided into two groups (spanning two independent cultures of hepatocytes from separate donor preparations (Hu778: ToxCast plates 1 and 2; Hu776: ToxCast plates 3 and 4). Each preparation of human hepatocyte cultures was treated with respective vehicle control, medium only control, set of six positive controls/reference chemicals for the five hepatic receptor pathways, and a subset of eight of the ToxCast chemicals (indoxacarb, pyrithiobac-sodium, norflurazon, cyhalofop-butyl, methomyl, thiram, acetochlor, and propiconazole). These replicate data, coupled with internal replicates designed within the blinded ToxCast chemical library, provided additional data to evaluate interindividual differences between hepatocyte preparations and their potential impact on chemical profiles.Cell morphology and integrity were evaluated using phase-contrast microscopy as an indicator of hepatocyte cell health (Tyson & Green, 1987). Cultures for each treatment group (i.e., media, vehicle [0.2% DMSO], positive control inducers [multiple concentrations], and the ToxCast chemicals [multiple concentrations]) were observed and cell morphology was assessed relative to vehicle control cultures at each harvest time point (0, 6, 24, or 48 h). […] Images were evaluated at the conclusion of the study to assess changes in cell integrity and account for the effects of chemical exposure on uncharacteristic changes in concentration-dependent gene expression profiles. The results from these determinations of apparent cytotoxicity were annotated (yes/no) alongside the corresponding qNPA data for reference.At the conclusion of each treatment period, hepatocyte cultures (96-well) were washed with 1 volume of HBSS, lysed by addition of 25 ul ArrayPlate lysis buffer (HTG, Tucson, AZ), and 70 ul/well of Denaturation Oil, denatured by incubation at 95C for 10 min, and frozen at approximately -70C until analysis by nuclease protection assay (qNPA) (Roberts et al., 2007). For qNPA analysis, cell lysates were thawed at 50C for approximately 30 min, qNPA probes were added, and samples were incubated at 95C for 10 min to begin the detection process by denaturing the target RNA, dissociating the duplexes and secondary structure hybridization. At the conclusion of the hybridization period, S1 nuclease reagent was added to each sample to digest all nonprotected nucleotides at 50C for 60-90 min. […]
Turning to `COC(=O)C(C)Oc1ccc(Oc2ccc(Cl)cc2Cl)cc1` (stereo not given), the molecule was classed as inactive.

As for `Cc1c(F)c(F)c(COC(=O)C2C(/C=C(\Cl)C(F)(F)F)C2(C)C)c(F)c1F` (stereo not given), the outcome was inactive.

For `CCON=C(CC)C1=C(O)CC(c2c(C)cc(C)cc2C)CC1=O` (stereo not given), the molecule was classed as inactive.

On to `CCCCNC(=O)OCC#CI`, for which the call was inactive.

Turning to `Cc1cc(Cl)ccc1OCC(=O)O`, the outcome was inactive.

In the case of `CS/C(C)=N/OC(=O)N(C)SN(C)C(=O)O/N=C(\C)SC`, the outcome was inactive.

For the molecule `O=C(O)c1nc(Cl)ccc1Cl`, the outcome was inactive.

With `CC(C)C1(C)N=C(c2nc3ccccc3cc2C(=O)O)NC1=O` (stereo not given), the result was inactive.

With `O=C(O)COc1nc(Cl)c(Cl)cc1Cl`, the molecule was called inactive.

For `C=CC1(C)OC(=O)N(c2cc(Cl)cc(Cl)c2)C1=O` (stereo not given), the call was inactive.

Consider `Oc1ccccc1-c1ccccc1`, for which the result was inactive.

As to `COc1nc(C)nc(NC(=O)NS(=O)(=O)c2ccccc2CCC(F)(F)F)n1`, the result was inactive.

For `CCCCOC(=O)c1ccccc1C(=O)OCCCC`, the outcome was inactive.

Regarding `COP(=S)(OC)Oc1nc(Cl)c(Cl)cc1Cl`, the molecule was classed as inactive.

For the molecule `CCOC(=O)CC(SP(=S)(OC)OC)C(=O)OCC` (stereo not given), the call was inactive.
